An excerpt weighted towards active compounds, which were near 6% of everything screened.
D1 ag = human D1 receptor agonism; AID 504660; P21728; activation, % at 2 µM; HEK293 T-REx D1 cells, calcium flux, agonist mode; hit rate 1% among 360,000; in the data active = activation above about 30%; note: 0% is about no effect
Target sequence (P21728 whole entry, looked up): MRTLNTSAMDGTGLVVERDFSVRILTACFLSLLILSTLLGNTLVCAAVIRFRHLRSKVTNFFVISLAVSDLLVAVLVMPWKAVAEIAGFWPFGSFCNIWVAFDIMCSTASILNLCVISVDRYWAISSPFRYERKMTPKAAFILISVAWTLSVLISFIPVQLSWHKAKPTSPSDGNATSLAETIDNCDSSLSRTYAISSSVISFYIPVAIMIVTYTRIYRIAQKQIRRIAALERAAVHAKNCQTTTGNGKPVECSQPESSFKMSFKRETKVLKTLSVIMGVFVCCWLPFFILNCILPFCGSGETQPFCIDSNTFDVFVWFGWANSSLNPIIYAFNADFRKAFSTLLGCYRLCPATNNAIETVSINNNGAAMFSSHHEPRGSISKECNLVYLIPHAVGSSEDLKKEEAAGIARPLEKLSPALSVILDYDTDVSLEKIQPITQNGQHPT
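Inducible HEK293 T-REx D1 cells, force-coupled to calcium signalling, were plated at 4000 cells/well with tetracycline and held overnight at 30 C. After no-wash calcium dye loading, compound-evoked calcium rise over 180 s flagged agonists.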
D1 antag = human D1 dopamine receptor antagonism | AID 504652 | hit rate 3.2% among 360,000 | HEK293 TREx D1 cells, calcium flux, dopamine EC80; stronger effect = lower value | P21728 | activity change, negative = inhibition, % at 10 µM; in the data active = activity change below about -30%; note: % is set by controls: 0 for no effect and ±100 for the full control effect
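Allosteric or orthosteric antagonism assessed as attenuation of the calcium response to EC80 dopamine, added 180 s after compound, in induced HEK293 Trex D1 cells loaded with no-wash calcium dye.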
DRD3 agonist = agonists of human D3 dopamine receptor | D3R DiscoveRx beta-arrestin cells, luminescence, 90 min | max activation, % | hit rate 0.58% among 410,000 | AID 652048; in the data active = max activation above about 30%; note: 0% is about no effect
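Cells at 1500/well, incubated overnight, then treated with pinned compounds (dopamine as control) for 90 min at 37 degrees C. DiscoveRx reagent added for 30 - 60 minutes at room temperature; luminescence read.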
DRD3 antagonist = blocks the human D3 dopamine receptor; max response, negative = inhibition, %; hit rate 2.5% among 360,000; P35462; AID 652054; D3R cells, DiscoveRx beta-arrestin luminescence, antagonist mode; stronger effect = lower value; in the data active = max response below about -50%; inconclusive = no clear call, values can overlap the other calls; note: % is set by controls: 0 for no effect and ±100 for the full control effect
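Cells plated overnight at 1500 cells/well, then exposed to library compounds with dopamine controls for 90 minutes at 37 degrees C. DiscoveRx reagent added for 30–60 minutes at room temperature; luminescence read, quantitative HTS format.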
D1 potentiator = enhances dopamine response at the human D1 receptor; P21728; HEK293 TREx D1 cells, calcium flux, dopamine EC20 potentiation; potentiation, % at 10 µM; hit rate 0.036% among 360,000; in the data active = potentiation above about 30%; note: 0% is about no effect
* marks the source's active call; other numbers are inactive results; ? = inconclusive; . = no result shown.

SMILES	D1 ag	D1 antag	DRD3 agonist	DRD3 antagonist	D1 potentiator
COc1ccc(NC(=O)N(C)C[C@H]2Oc3c(NC(=O)Nc4ccccc4)cccc3C(=O)N([C@H](C)CO)C[C@@H]2C)cc1	.	.	12	6	.
CCOC(=O)C(NC(=O)Nc1ccc(F)cc1)(OCC)C(F)(F)F (configuration not stated)	2	10	-7	-53*	2
CC(C)N(C(=O)Cn1cc(S(=O)(=O)Cc2ccc(Br)cc2)c2ccccc21)C(C)C	1	-2	4	.	-6
N#Cc1cc2ccccc2nc1SCC(=O)Nc1ccccc1N1CCOCC1	62*	-10	3	-18	-3
O=C(CNC(=O)C(c1ccccc1)c1ccccc1)N/N=C\c1cccc(O)c1	52*	32	3	2	-1
COc1ccc(C(=O)Nc2ccccc2-c2nc3ccccc3s2)c(OC)c1	3	3	12	.	-2
COc1cccc(C(=O)O[C@H]2[C@H](C)NS(=O)(=O)[C@H]3C[C@@H]4C=C[C@]23O4)c1	-3	.	-2	-1	0
COC(=O)c1ccc(OCC2c3cc(OC)c(OC)cc3CCN2C(=O)COc2ccc(Cl)cc2)cc1 (configuration not stated)	2	-11	6	.	-3
O=C(NC(c1ccccc1)c1ccsc1)C1CCN(Cc2ccc(Cl)c(Cl)c2)CC1 (configuration not stated)	.	.	-18	-61*	.
CC1=C(C(=O)Nc2ccccc2)C(c2ccccn2)n2nc(SCc3ccccc3)nc2N1 (configuration not stated)	3	2	-3	.	0
O=C(Nc1ccc(-c2nc3ccccc3[nH]2)cc1)c1ccc(N2C(=O)CCC2=O)cc1	0	-50*	-2	9	-3
CCC1Oc2ccc(Cl)cc2N(CC(=O)NCCc2ccc(Cl)cc2)C1=O (configuration not stated)	6	-7	-25	.	1
O=C(CSc1ccc2nc(-c3ccccc3)cn2n1)Nc1ccccc1	2	3	-8	.	-2
O=C(CCCCn1c(=O)c2ccccc2n(CC(=O)Nc2ccc(F)cc2F)c1=O)NCc1ccccc1Cl	-1	-4	-9	.	1
CC(C)(C)NC[C@H](O)COc1ccccc1C1CCCC1	.	.	-25	.	.
CC1=C(c2ccc(C(C)C)cc2)S(=O)(=O)N=C1N1CCN(c2ccc(F)cc2)CC1	4	3	-11	.	0
O=C(Cc1cccc(C(F)(F)F)c1)NCc1cccc(Cl)c1	2	-19	2	1	-10
CSc1ccc(OC2(C)CCN(Cc3ccc(-c4ccccn4)cc3)C2)cc1 (configuration not stated)	.	.	1	-55*	.
Cc1ccc(C(=O)NCCn2c(C)cc3ccccc32)cc1C	1	-13	-21	.	-6
c1ccc(-c2ccccc2OCCOCCN2CCc3ccccc3C2)cc1	2	0	-25	-93*	-21
CCn1c(=O)c([N+](=O)[O-])c(Cl)c2ccccc21	1	-9	-23	-115*	-4
CC(C)Oc1ccc(C(=O)NC2CCN(Cc3ccccc3)CC2)cc1	5	2	-5	12	-1
CC(C)c1ccc(C(=O)Nc2cc(-c3ccccc3F)nn2-c2ccccc2)cc1	4	-2	-11	.	-1
C=CCOc1nc2c(c(=O)n(C)c(=O)n2C)n1Cc1ccccc1Cl	-2	-3	36*	15	-1
CN(C)c1nc2ccc(OCCN3CCCCC3)cc2s1	3	3	-3	-68*	-5
SMILES	D1 ag	D1 antag	DRD3 agonist	DRD3 antagonist	D1 potentiator
CCOc1ccc(CN2C(=O)c3ccccc3Sc3ccc(C(=O)NC4CCC(C)CC4)cc32)cc1 (configuration not stated)	6	4	-5	.	1
CC(=O)c1c(C)oc2c1cc(NS(=O)(=O)c1ccc(Cl)c(C)c1)c1ccccc12	-1	1	9	.	-2
Cc1nc2ccn(Cc3ccccc3)c(=O)c2cc1C(=O)Nc1ccc(F)cc1Cl	29	3	2	.	0
Cc1cc(Nc2ccccc2F)n2nc(-c3ccccc3)nc2n1	2	5	5	.	-1
CCOC(=O)c1cc(-c2ccc(C)cc2)n(CCC(=O)NCCc2ccc(C)cc2)c1C	14	-16	3	.	-6
CCCCC(=O)NC(NC(=S)N1CCOCC1)C(Cl)(Cl)Cl (configuration not stated)	5	-34*	4	-3	5
CCOc1ccccc1NC(=O)Cn1c(=O)n(CCCC(=O)NCCc2ccc(C)cc2)c(=O)c2ccccc21	-1	-9	9	.	1
CCc1ccc(-c2cc(C)no2)cc1S(=O)(=O)NCc1ccc(OC)cc1	5	-28	-5	.	-3
COc1ccc(/C=C/C(=O)c2ccc([N+](=O)[O-])o2)cc1	0	-9	-28	-75*	-6
C/C(=N\Nc1ncc(Cl)cc1Cl)c1ccccn1	3	-40*	2	-7	-2
Cc1cc(C)nc(N2CCC(C(=O)N3CCN(c4cc(Cl)ccc4C)CC3)CC2)n1	2	4	65*	115	13
O=C(NCCc1ccc(F)cc1)C(=O)NCC(c1ccc2c(c1)OCO2)N1CCOCC1 (configuration not stated)	0	-10	-4	.	2
O=C(CSc1nc(C2CCCCC2)nc2ccccc12)NCc1ccc2c(c1)OCO2	5	-46*	3	-11	-3
CC(=O)Nc1cccc(C(=O)NC2CCCc3c2cnn3-c2ccc(C(C)(C)C)cc2)c1 (configuration not stated)	4	-24	33*	18	-6
C[C@@]12C(=O)N(CCO)CC(=O)N1[C@H](/C=C/c1ccccc1)[C@@H]1C(=O)N(c3ccccc3)C(=O)[C@@H]12	2	6	-4	-59*	2
CN(C)c1ccc(C(CNS(=O)(=O)c2ccc(F)cc2)N2CCCC2)cc1 (configuration not stated)	59*	7	-15	.	6
Cc1nc2scc(-c3ccccc3)c2c(=O)n1N	0	-3	5	-15	-1
COc1ccc(-c2nc(Cn3c(SCc4ccc(C)cc4)nc4cccnc43)c(C)o2)cc1OC	7	0	-9	.	3
O=C(O)CCCCNCc1ccccc1	1	6	-11	-8	1
CCOC(=O)N1CCC(NCCNC(=O)c2ccc(F)cc2)CC1	2	-22	-67	-16	-2
COc1cc(OC)cc(-c2cc3nc(C)c(CCC(=O)NC(C)CCc4ccco4)c(C)n3n2)c1 (configuration not stated)	0	-1	6	1	-4
O=C(COC(=O)C1=COCCO1)NCc1ccc(F)cc1	3	6	-4	2	2
CCCc1cc(C(=O)N2CCCN(C)CC2)cs1	1	-2	0	0	-6
O=C(c1ccc(=O)oc1)N1CCCc2ccccc21	4	9	-1	-63*	-1

Screens deposited in PubChem by National Center for Advancing Translational Sciences (NCATS).
